In the library only some 0.85% were active in any assay of this set; here they are far more common.
TSHR antagonist – human thyrotropin receptor antagonism; P16473; TSHR-expressing cells, TSH-stimulated cAMP HTRF, 2 h; hits give low values; activity change, negative = inhibition, % at 11.5 µM; actives 0.2% (n = 330,000);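 active = activity change below a set negative limit, meaning inhibition stronger than a set level, cut at about -70% in these data; inconclusive = activity change between two set negative limits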; also: % is scaled to controls: 0 for no effect and ±100 for the full control effect
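Cell-based HTRF cAMP assay; TSHR cells + compound, TSH EC80 (4nM final), 2 h, 37 deg C. Lysis with anti-cAMP cryptate and cAMP-d2, 30 min RT, read 665/620 nm.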
Six1-Eya2 inh – blocks human Six1 binding to Eya2; Q15475+O00167; AlphaScreen GST-Six1/His-Eya2 binding, biochemical; hits give low values; activity change, % (concentration not given with the values); actives 0.56% (n = 360,000); also: % is scaled to controls: 0 for no effect and ±100 for the full control effect
Target sequence (O00167 whole entry, looked up): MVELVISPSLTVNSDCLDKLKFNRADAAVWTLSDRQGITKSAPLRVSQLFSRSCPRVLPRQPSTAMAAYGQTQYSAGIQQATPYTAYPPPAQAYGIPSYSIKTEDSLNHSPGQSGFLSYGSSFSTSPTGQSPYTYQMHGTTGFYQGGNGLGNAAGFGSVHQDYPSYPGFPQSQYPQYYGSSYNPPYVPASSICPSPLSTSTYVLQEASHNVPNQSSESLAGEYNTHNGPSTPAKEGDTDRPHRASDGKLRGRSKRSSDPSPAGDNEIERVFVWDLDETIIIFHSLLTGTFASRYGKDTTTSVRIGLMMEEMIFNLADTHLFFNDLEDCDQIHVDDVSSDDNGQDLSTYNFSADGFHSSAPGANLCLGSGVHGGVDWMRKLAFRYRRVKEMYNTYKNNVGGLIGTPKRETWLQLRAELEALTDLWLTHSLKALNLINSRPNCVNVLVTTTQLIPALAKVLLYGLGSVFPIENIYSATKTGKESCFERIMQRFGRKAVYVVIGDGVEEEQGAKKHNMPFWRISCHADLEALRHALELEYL
Target sequence (Q15475 whole entry, looked up): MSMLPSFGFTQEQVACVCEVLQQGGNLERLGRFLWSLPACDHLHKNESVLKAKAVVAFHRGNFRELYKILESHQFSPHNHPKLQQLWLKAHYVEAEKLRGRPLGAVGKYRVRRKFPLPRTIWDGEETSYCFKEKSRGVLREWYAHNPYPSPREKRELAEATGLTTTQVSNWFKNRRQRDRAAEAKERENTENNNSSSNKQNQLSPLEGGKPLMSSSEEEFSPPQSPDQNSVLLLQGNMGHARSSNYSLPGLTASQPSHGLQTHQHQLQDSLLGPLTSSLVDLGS
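AlphaScreen with GST-Six1 and His-Eya2 (5X mix: 250 nM and 500 nM), glutathione donor and nickel acceptor beads; buffer 50 mM Tris pH 8.0, 300 mM NaCl, 1 mM TCEP; 1 h at 37 C in the dark.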
CtBP-E1A blk – CtBP/E1A binding inhibition | AlphaScreen GST-E1A/His-CtBP binding, 1536-well; hits give low values | activity change, % (concentration not given with the values) | actives 0.49% (n = 340,000) | AID 651724; also: % is scaled to controls: 0 for no effect and ±100 for the full control effect
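GST-E1A and His-tagged CtBP (125 nM each as 5X stock) were preincubated with pin-transferred compound for 2 h at 37 °C in the dark, then glutathione donor and nickel acceptor beads were added for 1 h before AlphaScreen reading.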
Chronic BCR inh – inhibitors of chronic active B-cell receptor signaling; ABC-DLBCL IkBa-CBG/CBR reporter, luminescence ratio, 4 h; Potency, µM (top dose mostly 46.1 µM), for the others: top-dose activity change, negative = inhibition, actives largely listed as inhibitors; actives 0.05% (n = 340,000); AID 493014; active = well fitted inhibition curve with a large enough effect in the signal ratio, with a control signal flat, not every such curve was filed as active; inconclusive = small, poorly fitted or top-dose-only effect, or effect the other way, or a change in a side signal; the % refers to the signal ratio;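 also: potency is read from the fitted curve at half-maximal effect; plate controls were basal doxycycline-induced cells for no effect and cells given 10 µM MG132 for full effect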
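Cell line TMD8 (human ABC DLBCL), stably expressing tet-inducible CBG68-IkBa fusion and CBR; IMDM/0.5% FBS; cpd up to 46 uM; dox induction, 4 h, 37C/5% CO2; dual luminescence; green/red ratio; MG132 control.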
S-ASM inh – inhibitors of human secretory acid sphingomyelinase | actives 0.006% (n = 340,000) | Potency, µM (highest dose often 57.5 µM), without a hit: top-dose activity change, negative = inhibition, actives largely listed as inhibitors | AID 504937 | P17405 | placental ASM, HMU-PC fluorogenic substrate, 60 min; active = well fitted inhibition curve with a large enough effect; inconclusive = small, poorly fitted or top-dose-only effect; inactive = no such curve, though single readings can be large or run the other way; also: potency is read from the fitted curve at half-maximal effect
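Human placenta-derived ASM enzyme was preincubated with compound for 10 minutes at room temperature, then given fluorogenic substrate HMU-PC0 (9 uM final) for 60 minutes at 37 °C; a pH 10 stop preceded fluorescence reading at Ex 386/Em 447 nm.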
* marks the source's active call; other numbers are inactive results. Rule as the data show it, unless noted: active = activity change below about -65%; inconclusive = mostly about -30% to -63%; inactive = weaker than that.

CC(=O)Nc1nc2ccc(C(=O)NCCOC(=O)C3CCCCC3)cc2s1 was read as TSHR antagonist 0.5, Six1-Eya2 inh -8.1, CtBP-E1A blk -23.3, Chronic BCR inh -0.6% and S-ASM inh -4.8%.
`CC(=O)N(C)c1ccc(N2CCOCC2)c2c1C(=O)c1ccccc1C2=O` gave Six1-Eya2 inh 13.8, CtBP-E1A blk 17.2 and S-ASM inh -5.1%.
O=C(CSc1n[nH]c(-c2ccccn2)n1)Nc1ccc(Cl)cc1 was read as TSHR antagonist -18.0, Six1-Eya2 inh -90.8*, CtBP-E1A blk -92.4*, Chronic BCR inh 6.4% and S-ASM inh -7.4%.
Screening CCc1ccc(OCC2c3cc(OC)c(OC)cc3CCN2C(=O)c2ccc(S(=O)(=O)N3CCCC3)cc2)cc1 (stereo not drawn) returned Chronic BCR inh 14.2%.
COc1ccc(CC(=O)NCC(c2cccs2)S(=O)(=O)c2ccc(Cl)cc2)cc1 (stereo not drawn) was read as Chronic BCR inh 10.6%.
`CCOC(=O)c1cc2c(=Cc3ccc(N(C)C)cc3)c3ccccc3n2[n+]1C` gave Six1-Eya2 inh -69.2*, CtBP-E1A blk 0.0 and S-ASM inh inconclusive.
Cc1cc(=O)[nH]c2nnc(SCC(N)=O)n12 was read as Chronic BCR inh -26.4%.
O=c1onc2cnc3ccccc3n12 was read as TSHR antagonist -7.5.
Screening CC(=NNC(=S)N1CCN(c2ccccn2)CC1)c1ccccn1 returned Six1-Eya2 inh inconclusive, CtBP-E1A blk inconclusive and S-ASM inh 5.5%.
CC(C)CN=Cc1c(O)c([N+](=O)[O-])cc2oc3c(c12)CCCC3 was read as TSHR antagonist -85.2*, Six1-Eya2 inh 13.2, CtBP-E1A blk 0.6, Chronic BCR inh inconclusive and S-ASM inh -4.7%.
O=C(NC(c1ccccc1)c1cc(Cl)c2cccnc2c1O)c1cccnc1 (stereo not drawn) was read as TSHR antagonist -1.0 and Chronic BCR inh -9.2%.
CCCCC(=O)NC(c1ccccc1OC)c1ccc2cccnc2c1O (stereo not drawn) was read as TSHR antagonist 2.5, Six1-Eya2 inh -76.2*, CtBP-E1A blk -91.6*, Chronic BCR inh inconclusive and S-ASM inh 1.9%.
COc1ccc(OC)c(NC(=O)CSc2nn3c(=O)c(C)nnc3s2)c1 was read as TSHR antagonist 22.3, Six1-Eya2 inh inconclusive, CtBP-E1A blk -88.0*, Chronic BCR inh -8.3% and S-ASM inh 1.5%.
For Cc1ccccc1/C=C1\SC(=S)N(/N=C/c2cc([N+](=O)[O-])ccc2O)C1=O the results were TSHR antagonist -9.2, Six1-Eya2 inh inconclusive, CtBP-E1A blk -91.6*, Chronic BCR inh inconclusive and S-ASM inh -14.2%.
COc1cccc(/C=N/NC(=S)NC2CC3CCC2C3)c1OC (stereo not drawn) was read as TSHR antagonist -10.4, Six1-Eya2 inh -3.4, Chronic BCR inh inconclusive and S-ASM inh 4.3%.
CCC(C)NC(=O)Cn1c(=O)n(-c2ccc(Cl)c(Cl)c2)c(=O)c2c(C)c(C(=O)N(CC)CC)sc21 (stereo not drawn) was read as Chronic BCR inh -7.0%.
COc1ccc(Cl)c2c1[nH]c1nc(SCc3cccnc3)nnc12 was read as TSHR antagonist -3.2, Six1-Eya2 inh -1.6, CtBP-E1A blk -9.8, Chronic BCR inh 6.3% and S-ASM inh 1.0%.
For COc1ccc(-c2cc(C(C)=O)c(C)n2CCC(=O)Nc2ccc(C)c(Cl)c2)cc1 the results were Chronic BCR inh -22.3%.
For Cc1nc(N/N=C/c2ccc(O)cc2O)cc(N2CCOCC2)n1 the results were TSHR antagonist 6.7, Six1-Eya2 inh -78.7*, CtBP-E1A blk -93.4*, Chronic BCR inh inconclusive and S-ASM inh 47.3%.
`CCOc1cc([N+](=O)[O-])cc(/C=N/NC(=O)c2c(-c3ccccc3)noc2C)c1O` gave TSHR antagonist -17.8, Six1-Eya2 inh -91.0*, CtBP-E1A blk -91.9*, Chronic BCR inh -1.4% and S-ASM inh -13.0%.
Screening COc1ccccc1/C=N\Nc1ccccc1[N+](=O)[O-] returned TSHR antagonist -8.7, Six1-Eya2 inh -19.0, CtBP-E1A blk 0.0, Chronic BCR inh inconclusive and S-ASM inh -12.4%.
For Cc1cc(C(=O)N/N=C/c2ccc(O)c([N+](=O)[O-])c2)n[nH]1 the results were TSHR antagonist 6.8, Six1-Eya2 inh -0.2, CtBP-E1A blk -2.6, Chronic BCR inh inconclusive and S-ASM inh 2.5%.
Screening COc1cccc(N2CC(NC(=O)COc3ccc4ccccc4c3)CC2=O)c1 (stereo not drawn) returned Chronic BCR inh 0.6%.
